# Experimental data taken from the supplement of paper PMC5662767.
# Structures can show the parent of a compound that is named as a salt.
# System: Drosophila S2 cl14 SmoIP sensor cells
# Experiment: normalized SmoIP GFP fluorescence (untreated unstimulated = 0%, untreated Hh-stimulated = 100%); higher = more Smo activation sensor fluorescence
# Conditions: compound concentration: 2 uM, 24 h
# [1] = stimulation: Hh conditioned medium (+Hh)
# [2] = stimulation: mock conditioned medium (-Hh)
# 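Also: flow cytometry read-out as median GFP intensity of gated cells, compounds added 30 min before Hh-conditioned or mock medium, mock-treated cells serving as unstimulated baseline.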
SMILES,normalized SmoIP GFP fluorescence [1],normalized SmoIP GFP fluorescence [2]
Cc1nccn1CC1CCc2c(c3ccccc3n2C)C1=O (stereo unspecified) [Ondansetron-hydrochloride],109%,-2.96%
Nc1nc(CC(=O)Nc2ccc(CCNC[C@H](O)c3ccccc3)cc2)cs1 [mirabegron-ym178],108%,-5.15%
CC1(COc2ccc3c(c2)ncn3-c2ccc3cccc(N4CCC(N)CC4)c3n2)COC1,260%,77.9%
COC(=O)N1CCN(Cc2cccc(NC(=O)Nc3ccc(C)nc3)c2F)CC1,125%,-11.4%
COc1cc2c(cc1OC)CN(CCc1ccc(NC(=O)c3cc(OC)c(OC)cc3NC(=O)c3cnc4ccccc4c3)cc1)CC2 [tariquidar],120%,2.77%
Cc1cc(-c2ncc(CC(=O)Nc3ccc(-c4cnccn4)cn3)cc2C)ccn1,130%,-1.23%
CC(C)c1nc(CN(C)C(=O)N[C@@H](CCN2CCOCC2)C(=O)N[C@H](CC[C@H](Cc2ccccc2)NC(=O)OCc2cncs2)Cc2ccccc2)cs1 [cobicistat-gs-9350],113%,0.474%
C[C@@H]1COC(Nc2ccc3ncnc(Nc4ccc(OCc5nccs5)c(Cl)c4)c3c2)=N1,108%,-17.2%
CN1CCC(CNc2ccc3ncc(-c4cccc(OC(F)(F)F)c4)n3n2)CC1,122%,5.38%
COc1ccccc1OCCNCC(O)COc1cccc2[nH]c3ccccc3c12 (stereo unspecified) [carvedilol],118%,-7.78%
CCc1c(O)cc(O)c(C(=O)c2ccc(OCCN3CCOCC3)c(OC)c2)c1CC(=O)N(CCOC)CCOC,121%,-12.4%
Cc1cccc(-c2[nH]c(C(C)(C)C)nc2-c2ccc3nccnc3c2)n1,102%,-5.22%
CS(=O)(=O)Nc1ccc([N+](=O)[O-])cc1Oc1ccccc1 [nimesulide],109%,-4.35%
CCC1=C(C)CN(C(=O)NCCc2ccc(S(=O)(=O)NC(=O)N[C@H]3CC[C@H](C)CC3)cc2)C1=O [Glimepiride],94.8%,3.18%
CCC(CC)CC1(C(=O)Nc2ccccc2SC(=O)C(C)C)CCCCC1 [dalcetrapib-jtt-705],137%,-10.6%
N[C@H]1C[C@@H]1c1ccc(-c2cccc(O)c2)cc1,102%,-4.81%
CCc1ccc(OCc2ccccc2C(=O)Nc2ccc3nc(C)cc(N)c3c2)cc1,164%,14.4%

SMILES,normalized SmoIP GFP fluorescence [1],normalized SmoIP GFP fluorescence [2]
CNC(=O)c1cc(Oc2ccc(NC(=O)Nc3ccc(Cl)c(C(F)(F)F)c3)cc2)ccn1 [sorafenib],107%,9.54%
O=c1n(CCCN2CCN(c3cccc(Cl)c3)CC2)nc2ccccn12 [trazodone-hydrochloride-desyrel],172%,-8.23%
Nc1nc(N)c2nc(-c3cccc(O)c3)cnc2n1,108%,-4.7%
C[C@H]1c2cccc(O)c2C(=O)C2=C(O)[C@]3(O)C(=O)C(C(N)=O)=C(O)[C@@H](N(C)C)[C@@H]3[C@@H](O)[C@@H]21 [doxycycline-hcl],101%,-1.63%
N#C/C(=C(/N)Sc1ccc(N)cc1)c1ccccc1C(F)(F)F,131%,10.2%
C[C@@]1(C(=O)Nc2ccc(F)nc2)CCCN1c1nc(Nc2cc(C3CC3)n[nH]2)c2cccn2n1,230%,60.9%
Cc1ccc(C(=O)Nc2ccc(CN3CCN(C)CC3)c(C(F)(F)F)c2)cc1C#Cc1cnc2[nH]ncc2c1,104%,3.88%
CNC(=O)c1cc(Oc2ccc(NC(=O)Nc3ccc(Cl)c(C(F)(F)F)c3)cc2)ccn1 [Sorafenib-Tosylate],112%,47.1%
Cn1cnc2c(F)c(Nc3ccc(Br)cc3Cl)c(C(=O)NOCCO)cc21,126%,42.9%
COc1cc2c(cc1OC)[C@@H]1Cc3ccc(OC)c(OC)c3CN1CC2 [rotundine],160%,12.5%
NC(=O)N1c2ccccc2CC(=O)c2ccccc21 [Oxcarbazepine],103%,2.97%
O=C(CCCS)NC1CCN(C(=O)COc2ccc(Cl)cc2Cl)CC1 [k-ras-g12c-inhibitor-6],113%,-2.82%
CN(C)Cc1cccc(N=C(c2ccccc2)c2c(O)[nH]c3cc(C(=O)N(C)C)ccc23)c1,86.4%,-3.71%
Oc1ccc(/C=C/c2cc(O)cc(O)c2)cc1 [Resveratrol],104%,-4.25%
CCC(=O)Nc1cccc(Oc2nc(Nc3ccc(N4CCN(C)CC4)cc3OC)ncc2Cl)c1,73.7%,-6.51%
COc1cc2nccc(Oc3ccc(NC(=O)Nc4cc(C)on4)c(Cl)c3)c2cc1OC,111%,1.89%
